Bioassay records: PubChem, several laboratories
Sampled rows, rich in hits. Any-hit rate of the full collection: about 3.1%.
HSP90 refold inh = HSP90 inhibitors, primary screen, cell lysate, luminescence; inhibition, % at 5.6 µM; Heat shock protein HSP 90 (rabbit reticulocyte lysate; luciferase refolding); Rabbit reticulocyte lysate, luciferase refolding luminescence, 3 h; 290,000 tested, 0.91% active;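 active means inhibition above the screen-wide mean plus 3 SD, computed separately per campaign, cut at about 16% in these data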;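 further: inhibitors lower the luminescence because luciferase stays unfolded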
HSF1 inh = HSF1 inhibitors in luciferase reporter cells, primary screen, cell-based, NIH3T3, luminescence | 300,000 tested, 0.77% active | NIH3T3-HGL HSE-luciferase, MG132-induced, luminescence 8 h; active compounds read low | activity change, negative = inhibition, % at 7.5 µM (by protocol);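 active means more than half of replicate wells show activity change below -50%, luminescence cut by over half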;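 further: luciferase reports HSF-1 transcriptional activity via heat shock element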
ARNT TACC3 PPI = disruptors of ARNT/TACC3 protein interaction, primary screen, biochemical, AlphaScreen, single concentration. AlphaScreen His-ARNT PAS-B/GST-TACC3 binding, luminescence; TACC3 fragment carries E629A point mutation. Transforming acidic coiled-coil-containing protein 3 (Homo sapiens), Q9Y6A5. 390,000 tested, 0.66% active. inhibition, % at 9.99 µM;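 active means mean inhibition of replicates at least 50% and at least half of replicates each reaching 50%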
HSF-1 act = HSF-1 activators, primary screen, NIH3T3-HGL cells, MG132 stress, luminescence, single point; 300,000 tested, 1.7% active; activation, % at 9 µM; NIH3T3-HGL HSF-1 luciferase reporter, 8 h; 100% = twice DMSO control signal;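 active means mean replicate activation of at least 50% with a set share of replicates each reaching 50%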
HIF act = HIF pathway transcriptional activators, primary screen, cell-based, U2OS HRE-luciferase, luminescence; U2OS HRE-luciferase reporter; normalized: DMSO 0%, desferrioxamine 100%; activation, % at 7.5 µM (by protocol); 300,000 tested, 0.32% active;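 active means mean activation of at least 10% of the iron chelator positive control signal, with at least half of replicates also reaching 10%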
Hits are given with their value; 0 = inactive; ? = inconclusive; - = no result shown.

SMILES	HSP90 refold inh	HSF1 inh	ARNT TACC3 PPI	HSF-1 act	HIF act
CO[C@@H]1CN(C)C(=O)c2cc(NS(=O)(=O)CC(F)(F)F)ccc2OC[C@@H](C)N(C(=O)c2ccc3c(c2)OCO3)C[C@H]1C	-	-	0	-	-
Cc1ccc(C)c(OCc2cc(C(=O)N3CCN(c4ccccc4)CC3)no2)c1	0	0	0	55.6	0
O=C1c2ccccc2C(=O)N1CCSc1ccccc1	0	0	0	103.2	0
O=C(c1ccccc1)N1CCN(c2ncnc3c2cnn3-c2ccccc2)CC1	0	0	0	0	0
COCCn1c(N)c(N(Cc2ccccc2)C(=O)c2ccc(C#N)cc2)c(=O)[nH]c1=O	0	0	0	55.3	0
COc1ccc(C2=NN(S(C)(=O)=O)C(c3ccc4nccnc4c3)C2)cc1 (configuration not stated)	0	0	0	92	0
CCOC(=O)C1CCN(c2ncnc3c2cnn3-c2ccccc2)CC1	0	0	0	0	0
C=CCn1c(O)c(N=NC(=O)OC(C)(C)C)c2ccccc21	0	0	0	0	0
CCOC(=O)c1ccc(Oc2cn[nH]c2-c2ccc(O)cc2O)cc1	0	0	0	0	0
CCOC(=O)CN1C(=O)N[C@@H](c2cccs2)C(C(=O)OC)=C1C	-	0	-	0	0
N#Cc1cccc(NC(=O)Nc2cccs2)c1	0	0	0	0	0
COc1ccc(/C(N)=N/OC(=O)COc2ccccc2Cl)cc1	0	0	0	58	0
NC(=O)CSc1nnc(-c2ccccn2)n1Cc1ccco1	0	0	0	0	0
O=C(CSc1nnc(-c2ccccn2)o1)Nc1ccccc1	0	0	-	0	0
CCOc1ccccc1Nc1cc2n(c(=O)n1)CCc1cc(OC)c(OC)cc1-2	0	0	0	0	0
O=C(CSc1cccc2cccnc12)N/N=C/c1ccc(F)cc1	0	0	0	0	0
COCC#Cc1ccc2c(c1)O[C@@H](CN(C)S(=O)(=O)c1ccc(F)cc1)[C@H](C)CN([C@@H](C)CO)S2(=O)=O	-	-	0	-	-
O=C(O)c1cccnc1C(=O)O	-	-	50	-	-
CCO[C@@H]1OC(C(=O)N2CCN(Cc3ccc4c(c3)OCO4)CC2)=C[C@H](C(C)(C)C)[C@H]1CCCO	-	-	0	-	-
Cc1noc(C)c1S(=O)(=O)N(C)C[C@H]1Oc2ccc(NS(=O)(=O)c3ccc(Cl)cc3)cc2C(=O)N([C@@H](C)CO)C[C@H]1C	-	-	0	-	-
Clc1cnc(N/N=C/c2cccs2)c(Cl)c1	0	0	0	0	0
O=C(Nc1nnc(C2CC2)s1)C1Cc2ccccc2CN1S(=O)(=O)c1cccs1 (configuration not stated)	0	0	0	0	0
Cc1ccc(NC(=O)Nc2ccc(Cl)cn2)cc1	0	0	0	77	0
O=[N+]([O-])c1ccc(-c2nc3ccc([N+](=O)[O-])cc3[nH]2)cc1	0	0	0	55	0
CC(C)CCNC1c2ccccc2C(=O)N1Cc1ccccc1 (configuration not stated)	0	0	0	54	0
SMILES	HSP90 refold inh	HSF1 inh	ARNT TACC3 PPI	HSF-1 act	HIF act
Clc1ccc(-c2cc(CSc3cccc(Cl)c3)on2)cc1	0	0	0	0	0
O=C(C[C@H]1CC[C@@H]2[C@H](COC[C@H](O)CN2Cc2cccc(Cl)c2)O1)NCC1CCCCC1	-	-	0	-	-
NCC[C@@H]1CC[C@@H](NC(=O)C2CCCCC2)[C@@H](CO)O1	-	-	0	-	-
COC(=O)C1=C(C)N(Cc2ccco2)C(=O)C1	0	-60	0	0	0
Cc1cccc(N2C(=O)CC(NNc3nc4ccccc4s3)C2=O)c1 (configuration not stated)	0	0	-	108.8	0
O=C(N/N=C/c1ccc(-c2ccccc2Cl)o1)c1ccccc1	0	0	0	0	0
C[C@@H]1CN([C@@H](C)CO)C(=O)c2cccc(NS(=O)(=O)c3cn(C)cn3)c2O[C@H]1CN(C)C(=O)Nc1ccc2c(c1)OCO2	-	-	0	-	-
Cc1nnc(SCC(=O)Nc2cc(-c3cc(C)c(C)cc3C)nn2-c2ccccc2)s1	0	0	0	0	0
CC(=O)c1ccc(N(C(=O)c2ccco2)C(C(=O)NC2CCCC2)c2ccc(N3CCOCC3)cc2)cc1 (configuration not stated)	0	0	-	69	0
CO[C@H]1CN(C)C(=O)c2cc(NC(C)=O)ccc2OC[C@@H](C)N(C(=O)c2cnccn2)C[C@H]1C	-	-	0	-	-
Cn1c(=N)n(CC(=O)O)c2ccccc21	0	0	0	0	0
O=S(=O)(N[C@H]1CC[C@H](CCn2cc(-c3ccccc3F)nn2)O[C@@H]1CO)c1ccc(Cl)cc1	-	-	0	-	-
COc1cc(/C=N/NC(=O)c2cc[n+]([O-])cc2)ccc1O	0	0	77	0	0
C[C@@H]1CN([C@H](C)CO)C(=O)Cc2cc(NC(=O)Cc3cn(C)c4ccccc34)ccc2O[C@@H]1CN(C)C(=O)Nc1ccccc1	-	-	0	-	-
CC(C)(C)c1ccc(/C=N/N2C(=O)CSC2=S)cc1	0	-77	0	0	0
CN1C(=O)c2cc(NC(=O)c3ccc(F)cc3)ccc2OC[C@@H]2O[C@H](CC(=O)NCC3CCCCC3)CC[C@@H]21	-	-	0	-	-
Cc1cc(NS(=O)(=O)c2ccc(Nc3nc(-c4ccc(C)c(C)c4)cs3)cc2)no1	0	0	0	0	0
Clc1ccc(-c2nnc(SCc3ccon3)o2)c(Cl)c1	0	0	0	58	0
CCCc1cc(=O)oc2cc(OCC(=O)N3C[C@H]4C[C@@H](C3)c3cccc(=O)n3C4)c(Cl)cc12	0	0	0	57	0
O=C(O)c1ccc(Nc2cc(Cl)c3nonc3c2[N+](=O)[O-])cc1	0	0	0	0	0
Cc1nc(NC(=O)c2ccccc2)sc1C	0	0	0	58	0
COc1ccc(C(=O)Nc2ccccn2)cc1S(=O)(=O)N1CCOCC1	0	0	0	0	0
C[C@H](NC(=O)[C@@H]1Cc2ccccc2CN1)C(=O)Nc1ccc2c(c1)OCCO2	0	0	-	0	0
COc1ccc(Cn2c(/C=C/c3ccccc3)nc3ccccc32)cc1	0	0	0	?	0
Cc1ccc(N/N=C2\CS(=O)(=O)N(C)c3ccsc32)cc1	0	0	0	88	0
Cc1ccc(OCc2nnc(SC(C)C(=O)O)n2-c2ccccc2)cc1 (configuration not stated)	0	-63	0	0	0
CC(C)CNC(=O)NC(=O)COC(=O)C1CSC2(c3ccc(F)cc3)CCC(=O)N12 (configuration not stated)	0	0	0	0	0
CC1CCN(Cc2c(C(=O)N/N=C/c3cc(Cl)ccc3O)nnn2-c2nonc2N)CC1	0	0	-	0	40
